Sampled rows, rich in hits. Any-hit rate of the full collection: about 12%.
HP1b binding inh: HTS for Inhibitors of HP1-beta Chromodomain Interactions with Methylated Histone Tails; AlphaScreen HP1-beta / biotin-H3K9me3 peptide binding; Chromobox protein homolog 1 (Homo sapiens), P83916; 390,000 tested, 0.56% active; Potency, µM (titrated, usually from 114 µM), for the others: at the top dose activity change, negative = inhibition, usual class: inhibitors; AID 540317, 2011; further: nearly all actives have a fitted effect of over 70% in size
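HP1-beta protein (50 nM final) preincubated 30 min at room temperature with biotinylated H3(1-18)K9me3 peptide (50 nM) in PBS pH 7.4, 0.01% Tween-20, then compound added for 30 min. AlphaScreen streptavidin donor/nickel chelate acceptor beads (10 ug/mL final), 30 min dark, luminescence read.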
Sfp PPTase inh: qHTS Assay for Inhibitors of Bacillus subtilis Sfp phosphopantetheinyl transferase (PPTase); 4'-phosphopantetheinyl transferase ffp (Bacillus subtilis), Q9F4F7; Biochemical Sfp PPTase activity, qHTS; Potency, µM, for inactives: largest response in the series, negative = inhibition, most hits filed as inhibitors; 310,000 tested, 3.5% active; AID 1490, 2009;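 further: the enzyme is Sfp with the accession as filed and its product quenches rhodamine fluorescence; 0% = enzyme reaction without inhibitor and -100% = no enzyme wells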
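Sfp 15 nM + cpd, 15 min RT; start w/ rhodamine-CoA 5 uM, BHQ-2-YbbR 12.5 uM (final); 50 mM Hepes pH 7.6, 10 mM MgCl2, 0.01% NP-40, 0.01% BSA; read 525/598 nm at 0 and 30 min.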
G9a inh: qHTS Assay for Inhibitors of Histone Lysine Methyltransferase G9a; G9a H3K9 monomethylation, AlphaScreen, 2 h; Histone-lysine N-methyltransferase EHMT2 (Homo sapiens), Q96KQ7; Potency, µM (titrated, usually from 102 µM), for the others: at the highest dose activity, negative = inhibition, most hits filed as inhibitors; 350,000 tested, 8.8% active; AID 504332, 2011; further: on the % scale 0 is the no-effect control and ±100 the full control effect; nearly all actives have a fitted effect of over 75% in size
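G9a (20 nM) preincubated 15 min RT with compounds, then 500 nM biotinylated H3K9 peptide and 20 uM SAM added; 2 h RT reaction. Monomethyl-H3K9 product detected by AlphaScreen with anti-H3K9me1 antibody, streptavidin donor and anti-rabbit IgG acceptor beads.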
JMJD2A Tudor inh: qHTS Assay for Inhibitors of JMJD2A-Tudor Domain; Lysine-specific demethylase 4A (Homo sapiens), O75164; AlphaScreen JMJD2A-Tudor / H3K4me3 peptide binding; Potency, µM (top dose mostly 114 µM), for inactives: top-dose activity change, negative = inhibition, hits mostly inhibitors; 390,000 tested, 4.4% active; further: on the % scale 0 is the no-effect control and ±100 the full control effect; nearly all actives have a fitted effect of over 50% in size
BAZ2B block: qHTS Assay for Inhibitors of BAZ2B | Bromodomain adjacent to zinc finger domain protein 2B (Homo sapiens), Q9UIF8 | AlphaScreen BAZ2B-H3K14Ac peptide displacement | Potency, µM (doses to about 114 µM), without a hit: top-dose activity change, negative = inhibition, most hits filed as inhibitors | 360,000 tested, 4.4% active | AID 504333, 2011; further: on the % scale 0 is the no-effect control and ±100 the full control effect; nearly all actives have a fitted effect of over 60% in size
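AlphaScreen luminescence quantifies BAZ2B engagement of H3K14Ac peptide; the protein and biotinylated peptide are both at 50 nM final, buffer PBS pH 7.4 with 0.01% Tween-20, all steps at room temperature.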
PLK1 PBD block: qHTS for Inhibitors of PLK1-PDB (polo-like kinase 1 - polo-box domain): Primary Screen; Serine/threonine-protein kinase PLK1 (Homo sapiens), P53350; Plk1 PBD binding of FITC phosphopeptide, fluorescence polarization; Potency, µM, inactives show max response, negative = inhibition, hits mostly inhibitors; 360,000 tested, 2.8% active; further: series mostly up to about 57 µM; on the % scale 0 is the no-effect control and ±100 the full control effect; nearly all actives have a fitted effect of over 65% in size
* marks the source's active call; other numbers are inactive results; [ ] = another dose, or the depositor's remark. The call rests on the fitted dose curve; in most records, active means well fitted curve in the direction sought with a large enough effect; inconclusive means small, poorly fitted or top-dose-only effect, or another doubt; inactive means no such curve, though single readings can be large; an effect the other way counts as inactive or inconclusive. Potency means the concentration at half of the fitted maximal effect.

What do the screens show for `COc1ccc(-c2cc(C(F)(F)F)nc(SCC(=O)Nc3sc4c(c3C#N)CCC4)n2)cc1`?
HP1b binding inh: -25%; Sfp PPTase inh: -3%; G9a inh: 11µM*; JMJD2A Tudor inh: -29%; BAZ2B block: 9%; PLK1 PBD block: inconclusive

Results for Cc1ccc2c(c1)c1c3n2CCNC3CCC1 (stereo unspecified) ?
HP1b binding inh: -8%; Sfp PPTase inh: 4%; G9a inh: -17%[59 µM]; JMJD2A Tudor inh: inconclusive; BAZ2B block: inconclusive; PLK1 PBD block: 3%

How did Cc1ccc(NC(=O)CSc2nnc3nc(C)cc(C)n23)cc1 do in these assays?
HP1b binding inh: 59%; G9a inh: -1%[59 µM]; JMJD2A Tudor inh: -5%; BAZ2B block: 9%

Results for c1ccc(-c2csc(Nc3ccc4c(c3)OCCO4)n2)cc1 ?
HP1b binding inh: -52%; Sfp PPTase inh: inconclusive; G9a inh: 11µM*; JMJD2A Tudor inh: 71µM*; BAZ2B block: 50µM*; PLK1 PBD block: 0%

What do the screens show for `CCOc1ccc(C(c2c(O)cc(C)n(CCOC)c2=O)N2CCN(c3ccc(F)cc3)CC2)cc1` (stereo unspecified)?
HP1b binding inh: 21%[57 µM]; G9a inh: 18µM*; JMJD2A Tudor inh: -18%; BAZ2B block: 3%

Results for Cc1ccc(C)c(NC(=O)Cn2c(=O)n(Cc3ccc4c(c3)OCO4)c(=O)c3oc4ccccc4c32)c1 ?
HP1b binding inh: 16%; G9a inh: -8%[59 µM]; JMJD2A Tudor inh: -14%; BAZ2B block: -7%

What do the screens show for `COc1ccc(N2C(=O)C(=O)/C(=C(/O)c3ccc(C)cc3)C2c2cccnc2)cc1` (stereo unspecified)?
HP1b binding inh: 0%; Sfp PPTase inh: -9%; G9a inh: inconclusive; JMJD2A Tudor inh: inconclusive; BAZ2B block: 56µM*; PLK1 PBD block: 6%

How did CCOc1cc(/C=C2\SC(=S)N(Nc3ccccc3)C2=O)ccc1O do in these assays?
HP1b binding inh: 50µM*; Sfp PPTase inh: inconclusive; G9a inh: inconclusive; JMJD2A Tudor inh: 0%[11.4 µM]; BAZ2B block: 20µM*; PLK1 PBD block: inconclusive

How did O=C(Nc1ccc2c(c1)CCC2)c1ccc(F)cc1 do in these assays?
HP1b binding inh: 34%; Sfp PPTase inh: 11%; G9a inh: -6%; JMJD2A Tudor inh: -5%; BAZ2B block: 3%; PLK1 PBD block: -4%

How did Cc1nc(C)c(C(=O)N(c2ccccc2F)C(C(=O)NCC2CCCO2)c2ccccc2)s1 (stereo unspecified) do in these assays?
HP1b binding inh: -2%; Sfp PPTase inh: 11%; G9a inh: 1%[12.7 µM]; JMJD2A Tudor inh: inconclusive; BAZ2B block: 4%; PLK1 PBD block: 27µM*

Results for Cc1cc(-c2n[nH]c(=S)n2/N=C/C=C/c2ccccc2)n[nH]1 ?
HP1b binding inh: inconclusive; Sfp PPTase inh: -15%; G9a inh: 1.4µM*; JMJD2A Tudor inh: 10µM*; BAZ2B block: inconclusive; PLK1 PBD block: -16%

How did C=CCn1c(-c2ccc(S(=O)(=O)N3CCOCC3)cc2)csc1=Nc1ccccc1 do in these assays?
HP1b binding inh: -11%; Sfp PPTase inh: -25%; G9a inh: 7%[0.501 µM]; JMJD2A Tudor inh: inconclusive; BAZ2B block: 6.3µM*; PLK1 PBD block: -13%

How did Cc1cc(=S)[nH]c(=S)[nH]1 do in these assays?
HP1b binding inh: 51%; Sfp PPTase inh: 45µM*; JMJD2A Tudor inh: -15%[11.4 µM]; BAZ2B block: -6%; PLK1 PBD block: inconclusive

How did CCOC(=O)COc1c(Br)cc(/C=C2\SC(=O)N(CC(=O)N3CCCC3)C2=O)cc1OC do in these assays?
HP1b binding inh: -18%; Sfp PPTase inh: 0%; G9a inh: inconclusive; JMJD2A Tudor inh: inconclusive; BAZ2B block: -25%; PLK1 PBD block: 17µM*

Bioassay records (PubChem BioAssay)
